# Laboratory results taken from ChEMBL document CHEMBL1201862, “PubChem BioAssay data set” (2004).
# These assays gave more results; the selection is not random. Active and inactive are the calls of the source. The rule behind the calls is not given here.
# Target: Luciferin 4-monooxygenase (Photinus pyralis) (UniProt P08659)
# Sequence (P08659 whole entry): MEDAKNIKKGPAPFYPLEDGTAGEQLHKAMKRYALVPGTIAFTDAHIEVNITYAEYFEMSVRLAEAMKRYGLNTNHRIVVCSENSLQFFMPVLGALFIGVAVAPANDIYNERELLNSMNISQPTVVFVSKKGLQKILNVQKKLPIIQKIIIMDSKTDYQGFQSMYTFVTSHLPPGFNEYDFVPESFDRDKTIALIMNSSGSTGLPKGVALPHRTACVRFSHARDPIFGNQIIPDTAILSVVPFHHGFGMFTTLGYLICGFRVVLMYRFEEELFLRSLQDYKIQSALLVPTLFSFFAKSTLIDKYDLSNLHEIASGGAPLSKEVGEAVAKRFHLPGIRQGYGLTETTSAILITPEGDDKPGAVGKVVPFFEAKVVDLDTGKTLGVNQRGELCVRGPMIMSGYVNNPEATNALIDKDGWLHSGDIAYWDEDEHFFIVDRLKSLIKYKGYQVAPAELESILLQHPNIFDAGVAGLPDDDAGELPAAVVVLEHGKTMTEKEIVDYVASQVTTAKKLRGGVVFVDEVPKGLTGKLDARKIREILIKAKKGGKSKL
compound,measurement,value
CC(O)[C@@H]1NC(=O)[C@H](CCCCN)NC(=O)[C@@H](Cc2c[nH]c3ccccc23)NC(=O)[C@H](Cc2ccccc2)NC(=O)[C@@H](NC(=O)[C@H](N)Cc2ccccc2)CSSC[C@@H](C(=O)N[C@H](CO)[C@@H](C)O)NC1=O (stereo partly specified),Potency,inactive
